This passage reports growth results from PubChem BioAssay (NCI).

What all share (test): NCI-60 one-dose screen, 48 h (100 = growth as untreated, 0 = no growth, -100 = all killed)
Details in all cases: 10 µM unless noted

The subject of test [1] is NCI-H23 lung.
Test [2] has as its system NCI-H226 lung.
Test [3] relates to NCI-H322M lung.
In test [4] the test system is HOP-62 NSCLC.
Test [5] relates to NCI-H460 lung.
For test [6], the system named is HOP-92 NSCLC.
The test system of test [7] is NCI-H522 lung.
The test system of test [8] is A549/ATCC NSCLC.
Test [9] deals with 786-0 renal.
The subject of test [10] is COLO 205 colon.
Test [11] concerns DU-145 prostate.
Test [12] relates to K-562 leukemia.
For test [13], the system named is MALME-3M melanoma.
Test [14] deals with MDA-MB-231 breast.
The test system of test [15] is RXF 393 renal.
In test [16] the test system is SF-268 CNS.
The subject of test [17] is SF-295 CNS.
For test [18], the system named is SF-539 CNS.
Test [19] relates to UACC-257 melanoma.
Test [20] relates to M14 melanoma.

Molecules are shown by their SMILES. Compounds without any hit were thinned out: in the full panel of roughly 83,000, 20% have a hit.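 Note: values are percent growth. 100 is the growth of untreated cells, values between 100 and 0 indicate rising inhibition; between -100 and 0 indicates cell death.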 Values without a mark were called inactive. Active and inactive are the calls of the source. The calls were made as follows: active = growth percent below 10; inactive = the rest.

In the case of `COc1ccc(C(=O)NC(=O)Nc2cc3c(cc2F)/C(=C/c2[nH]c(C)c(CCC(=O)O)c2C)C(=O)N3)c(F)c1`, the growth in [1] is 41.3%; in test [2], 53.3%; in test [3], 63.9%; in [4], 25.8%; in test [5], 28.6%; in test [6] it was -0.4% (active). The growth in [7] was 48.6%; in [8] it was 13.5%; in test [9] it was 39%; in [10], 67.4%; in test [11], 45.9%; in test [12] it was 45.8%. For the same compound, the growth in [13] is 49.9%; in test [14], 61.5%; in test [15] it was 33.5%; in test [16], 32.3%; in [17], 21.3%; in test [18], 15.4%. For the same compound, the growth in test [19] was 20.1%; in test [20], 44.2%.
On to `Clc1cccc(-c2cc(-c3ccc4c(c3)OCCO4)[nH]n2)c1`, for which the growth is 40% [25 µM] in test [1]; 34.8% [25 µM] in test [2]; 37.2% [25 µM] in test [3]; 26.6% [25 µM] in test [4]; 12.1% [25 µM] in [5]; 55.4% [25 µM] in [6]. The growth in test [7] is 0.794% [25 µM] (active); in [8] it was 41.2% [25 µM]; in test [9], 56.8% [25 µM]; in test [10], 11.9% [25 µM]; in test [11], 38.8% [25 µM]; in [12], 12% [25 µM]. Further, the growth in test [13] is 35.4% [25 µM]; in [14] it was 32.4% [25 µM]; in test [15] it was 8.25% [25 µM] (active); in test [16], 53.2% [25 µM]; in [17], 29% [25 µM]; in test [18] it was 33.6% [25 µM]. Besides, the growth in [19] was 74% [25 µM]; in test [20], 25% [25 µM].
As for `CN1CCN(Cc2ccc(NC(=O)c3nc4ccc5[nH]ncc5c4c4c3CCC4)cc2C(F)(F)F)CC1`, the growth in [1] was 19.2%; in test [2], 73.9%; in test [3], -50.9% (active); in [4] it was -78.7% (active); in test [5], -84.2% (active); in test [6], 65.5%. The growth in [7] is -71.1% (active); in [8] it was -71.6% (active); in [9] it was -96.5% (active); in test [10], -43% (active); in test [11], -90.1% (active); in test [12], -46.6% (active). For the same compound, the growth in test [13] is -55% (active); in test [14] it was -84.3% (active); in test [15], 67.9%; in test [16], 98.2%; in test [17], 99.8%; in [18], -96% (active). For the same compound, the growth was -64.5% (active) in [19] and -84.5% (active) in test [20].
Regarding `Cc1cc(C2(c3cc(C)c(O)cc3C)OS(=O)(=O)c3ccccc32)c(C)cc1O`, the growth in test [1] is 106%; in test [2], 106%; in [3], 101%; in test [4] it was 92.2%; in test [5], 108%; in test [6], 81.7%. Also, the growth in test [7] was 92.2%; in test [8], 97.2%; in [9], 109%; in [10], 111%; in [11], 119%; in [12] it was 102%. Further, the growth in test [13] is 122%; in test [14], 100%; in test [15] it was 114%; in test [16], 103%; in [17], 107%; in [18], 105%. In addition, the results for the growth in test [19] and in [20] were 87.7% and 108%, respectively.
Consider `COc1ccc(-c2nc(/C=C3/C(=O)Nc4ccc(F)cc43)c3ccccn23)cc1`, for which the growth in [1] is 97.8%; in test [2] it was 114%; in [3], 126%; in test [4] it was 108%; in test [5], 94.8%; in test [6], 92.3%. Further, the growth in test [7] was 104%; in test [8], 99.4%; in [9], 98.8%; in test [10] it was 97.3%; in test [11], 102%; in test [12], 87.2%. Moreover, the growth in [13] is 130%; in test [14], 89.2%; in test [15] it was 112%; in [16], 107%; in test [17], 140%; in test [18], 117%. The growth in [19] was 102%; in test [20] it was 106%.
In the case of `O=C1NN(C(=O)c2ccc(Cl)cc2)C(c2ccccc2)=N/C1=C\c1cn(-c2ccccc2)nc1-c1ccccc1`, the growth in [1] was 89.6%; in test [2] it was 106%; in test [3] it was 94.7%; in test [4] it was 90.3%; in [5], 99.5%; in test [6], 94.6%. For the same compound, the growth in [7] was 85%; in test [8] it was 88%; in test [9], 90.7%; in test [10], 109%; in [11] it was 103%; in test [12], 99.2%. Besides, the growth was 77.7% in test [13]; 92% in test [14]; 89.9% in test [15]; 94.8% in test [16]; 73.8% in test [17]; 94.1% in [18]. Moreover, the results for the growth in [19] and in [20] were 92.8% and 83.4%, respectively.
Take `Clc1ccccc1-c1nc2ccccc2[nH]1`: the growth in test [1] was 90%; in [2] it was 120%; in [3] it was 152%; in test [4], 92%; in test [5], 104%; in test [6], 92.4%. Also, the growth in [7] is 87.9%; in [8], 105%; in [9], 46.3%; in test [10], 112%; in test [11], 110%; in test [12] it was 89.6%. The growth was 101% in [13]; 102% in test [14]; 99.9% in test [15]; 102% in [16]; 96% in [17]; 94.6% in [18]. Further, the growth was 113% in test [19] and 85.8% in test [20].
As for `O=C1C(Cl)=C(Nc2ccccn2)C(=O)c2ccccc21`, the growth is 40.5% in [1]; 94.1% in test [2]; 115% in test [3]; 46.9% in [4]; 62.6% in test [5]; 102% in [6]. Moreover, the growth in test [7] is 58.3%; in test [8] it was 104%; in test [9] it was 111%; in [10] it was 97.6%; in [11], -10.9% (active); in test [12], 29.6%. Moreover, the growth was -16.4% (active) in test [13]; 62.1% in test [14]; 95.3% in test [15]; 58.8% in test [16]; 82.9% in test [17]; 25.4% in [18]. The growth was -10% (active) in test [19] and 89.5% in test [20].
